Laboratory results as given in PubChem BioAssay (NCI).
Values joined by “and” are separate entries in the source; they are usually repeats but may differ in a detail not shown here. Equal entries are not always repeated. Compounds without any hit were thinned out: in the full panel of roughly 83,000, 20% have a hit.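 Cells were grown in 96-well plates and exposed to the test compound at a single concentration for 48 hours; results are reported as percent growth, with values below 10 considered active.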 Values without a mark were called inactive. Active and inactive are the calls of the source.

The molecules below were run on PC-3 prostate (assay: NCI-60 one-dose screen, 48 h (100 = growth as untreated, 0 = no growth, -100 = all killed)). Settings: 4.75 µM.
Protocol: Growth inhibition of the PC-3 human tumor cell line is measured as a screen for anti-cancer activity. Cells are grown in 96 well plates and exposed to the test compound for 48 hours. Compounds are tested at a single concentration, which is 10^-5 M for most compounds. The reported endpoint is percent growth (GI% or GIPRCNT), where numbers from 0 - 100% represent growth inhibition, and numbers from -100% - 0 represent cell death. For example, a value of 40 represents 60% growth inhibition. A value of 0 means no net growth occurred over the course of the experiment. A value of -40 indicates 40% of cells at the beginning of the experiment died by the end of the experiment. A value of -100 means all cells are dead at the end of the experiment.
NCI-60 Human Tumor Cell Lines Screen was performed using the standard one-dose NCI protocol, which is described in more detail at https://dtp.cancer.gov/discovery_development/nci-60/default.htm.
Compounds with GIPRCNT values below 10 were considered active. Activity score was based on GIPRCNT using the following formula: […]
Score is 0 for GIPRCNT values of 100 or above, 50 for GIPRCNT values of 0, and 100 for GIPRCNT values of -100.

Row | Structure (SMILES) | growth
1 | CC(=O)OCC1OC([S-])C(OC(C)=O)C(OC(C)=O)C1OC(C)=O.[Au+].c1ccc(CN2[CH-]N(Cc3ccccc3)C(c3ccccc3)=C2c2ccccc2)cc1 | 4.86% (active)

Same assay, conditions: 10 µM

Row | Structure (SMILES) | growth
2 | CC(=O)OCC1OC([S-])C(OC(C)=O)C(OC(C)=O)C1OC(C)=O.[Au+].c1ccc(CN2[CH-]N(Cc3ccccc3)C(c3ccccc3)=C2c2ccccc2)cc1 | 9.73% (active)

Same assay, conditions: 10 µM unless noted

Row | Structure (SMILES) | growth
3 | COc1ccc(CN)cc1OC | 106% and 93.5%
4 | O=C(CCCN1CCC2(CC1)C(=O)NCN2c1ccccc1)c1ccc(F)cc1 | 106% and 77.6%
5 | COc1ccc2c(c1)c(-c1nc(-c3c[nH]c4ncccc34)cs1)cn2CCCCN1CCOCC1 | 30.1%
6 | Cc1nnc([S-])o1.[Au+].c1ccc([PH+](c2ccccc2)c2ccccc2)cc1 | 57.7%
7 | CC1(C)N(Nc2ccccc2)C(=O)C2CCCN21 (stereo not given) | 9.48% (active)
8 | C[C@]12CCc3sc(Nc4ccc(O)cc4)nc3C1=CC[C@@H]1[C@@H]2CC[C@]2(C)C(=O)CC[C@@H]12 | 39.1%
9 | CN1C2CCC1[C@@H](COC(=O)c1ccccc1)[C@@H](O)C2 (stereo not given in full) | 99.7%
10 | C=CCOC(=O)C(Br)CC (stereo not given) | 95%
11 | [N-]=[N+]=CC(=O)CCC(=O)C=[N+]=[N-] | 86%
12 | CN(C)c1ccc([N+](=O)[O-])c([N+](=O)[O-])c1 | 105% and 100%
13 | COc1ccn(C)c(=O)c1C#N | 94.7%
14 | O=C(Cc1ccccc1)c1ccccc1 | 98.2%
15 | CC[C@H](CC[C@@H](C)[C@H]1CC[C@H]2[C@@H]3CC[C@H]4C[C@]5(CC[C@]4(C)[C@H]3CC[C@]12C)OO[C@](C)(C(F)(F)F)O5)C(C)C | 94.2%
16 | Cc1ccc(S(=O)(=O)n2cc([C@@]3(O)C[C@H](CSC#N)OC3=O)c3ccccc32)cc1 | 78.5%
17 | O=C1CCCCC1CN1CCCCC1 (stereo not given) | 97.8%
18 | C=C[Se]CC(=O)/C=C/c1ccccc1 | 29.1%
19 | COc1cc(C2C3=C(CCCC3=O)N(CCO)c3cc4c(cc32)CCC4)cc(OC)c1OC (stereo not given) | 80.7%
20 | COc1ccc(O)c2c(=O)c3c(OC)cc4c(c3oc12)[C@@H]1C=CO[C@@H]1O4 | 76.7%
21 | CC[C@H](C)[C@H]1O[C@]2(C=C[C@@H]1C)C[C@@H]1C[C@@H](C/C=C(\C)[C@@H](O[C@H]3C[C@H](OC)[C@@H](O[C@H]4C[C@H](OC)[C@@H](NC)[C@H](C)O4)[C@H](C)O3)[C@@H](C)/C=C/C=C3\CO[C@@H]4[C@H](O)C(C)=C[C@@H](C(=O)O1)[C@]34O)O2 | -16.2% (active)

Row | Structure (SMILES) | growth
22 | Oc1cc(N2CC2)c(O)cc1N1CC1 | 25%
23 | COc1cc2c(cc1OC)[C@@H]1C(=O)c3ccc4c(c3O[C@@H]1CO2)C[C@H](C(C)C)O4 | 9.13% (active)
24 | CC1(C)N=C(N)N=C(N)N1c1ccc(CCC(=O)Nc2ccc(S(=O)(=O)F)cc2)cc1 | 20.2%
25 | CC(=O)Nc1nc2c(s1)C1=CC[C@H]3[C@@H]4CC[C@H](OC(C)=O)[C@@]4(C)CC[C@@H]3[C@@]1(C)CC2 | 59.2%
26 | CCCC[C@H]1C(=O)O[C@H](C)[C@H](NC(=O)c2cccc(NC=O)c2O)C(=O)O[C@@H](C)[C@@H]1OC(=O)CC(C)C | 32.9%
27 | CC(Oc1ccc(-c2ccccc2)cc1)C(=O)O (stereo not given) | 101%
28 | CCC1(CCSC#N)C(=O)NC(=O)NC1=O | 92.5%
29 | C[C@]12CC[C@H]3[C@@H](C[C@@H]4SC(Nc5cccc(F)c5)=N[C@@]45CC(=O)CC[C@]35C)[C@@H]1CCC2=O | 19.1%
30 | C[C@]12CCc3sc(Nc4ccc(F)cc4)nc3C1=CC[C@@H]1[C@@H]2CC[C@]2(C)C(=O)CC[C@@H]12 | 64.3%
31 | O=NN1CCCCC1 | 110%
32 | C[C@]12CC[C@H]3[C@@H](CC=C4c5nc(-c6ccc(Br)cc6)sc5CC[C@@]43C)[C@@H]1CC[C@@H]2O | 101%
33 | O=C(NC(Cl)=C(Cl)Cl)P(=O)(c1ccccc1)c1ccccc1 | 103%
34 | C[C@]12CCc3sc(Nc4ccc(OC(F)(F)F)cc4)nc3C1=CC[C@@H]1[C@@H]2CC[C@]2(C)C(=O)CC[C@@H]12 | 38.6%
35 | O=S(=O)(c1ccc(O)cc1)c1ccccc1O | 89%
36 | C[C@]12CCc3sc(Nc4ccc(F)cc4F)nc3C1=CC[C@@H]1[C@@H]2CC[C@]2(C)C(=O)CC[C@@H]12 | 52.9%
37 | N#CCc1ccc(CC#N)cc1 | 91.2%
38 | CCCCCCCCCCCCCCCCCC1OCC(COC(=O)O[C@@H](C(=O)O[C@H]2C[C@@]3(O)[C@@H](OC(=O)c4ccccc4)[C@@H]4[C@]5(OC(C)=O)CO[C@@H]5C[C@H](O)[C@@]4(C)C(=O)[C@H](OC(C)=O)C(=C2C)C3(C)C)[C@@H](NC(=O)c2ccccc2)c2ccccc2)O1 (stereo not given in full) | 39.9%
39 | CCOP(=O)(OCC)C(=O)N(CC)CC | 96.5%
40 | O=[N+]([O-])c1cc(Br)c(O)c(Br)c1 | 96.7%
